Experiments:
Assay in all cases: DAPPL (digital affinity profiling via proximity ligation, sequencing); 10 mM Tris-HCl pH 7.5, 50 mM NaCl, 1 mM DTT, 4% glycerol, room temperature, 30 min; GST-TFs on glutathione beads, 16-mer random dsDNA library, 0.1% formaldehyde crosslink after washing; high values mean tight binding
FEV = target: T1, FEV (Homo sapiens, UniProt Q99581 1-238); conditions: protein: recombinant; tags: N-terminal GST; dsDNA, one strand shown
T1 sequence: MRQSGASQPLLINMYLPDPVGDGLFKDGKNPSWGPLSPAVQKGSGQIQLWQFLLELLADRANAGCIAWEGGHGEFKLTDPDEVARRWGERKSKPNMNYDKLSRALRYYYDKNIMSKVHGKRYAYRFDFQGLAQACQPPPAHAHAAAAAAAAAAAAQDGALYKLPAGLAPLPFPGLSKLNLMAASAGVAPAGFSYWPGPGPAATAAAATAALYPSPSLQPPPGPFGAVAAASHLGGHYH
How it was run: (§1)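 In yeast, human transcription factors were expressed with a GST fusion, then pulled down on glutathione beads and given DNA barcodes. Pooled with a tag-only sample, they were exposed to 200 nmole of a 16-mer random double-stranded DNA library (Tris/NaCl/DTT/glycerol buffer, room temperature, 30 min), washed, crosslinked with 0.1% formaldehyde, proximity-ligated using BsaI/T4 ligase for 1 h at 37 °C, PCR-amplified and read on an Illumina NextSeq500. Each hexamer's frequency of reads for a factor, divided by the matching frequency for the tag-only sample, gives the binding signal.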

ETV5 = ETV5 (Homo sapiens, UniProt P41161 1-510); conditions: protein: recombinant; tags: N-terminal GST; dsDNA, one strand shown
How it was run: as §1

HSF1 = HSF1 (Homo sapiens, UniProt Q00613 1-529); conditions: protein: recombinant; tags: N-terminal GST; chain copies: 3; dsDNA, one strand shown
How it was run: as §1

SPIC = target: T2, SPIC (Homo sapiens, UniProt Q8N5J4 1-248); conditions: protein: recombinant; tags: N-terminal GST; dsDNA, one strand shown
T2 sequence: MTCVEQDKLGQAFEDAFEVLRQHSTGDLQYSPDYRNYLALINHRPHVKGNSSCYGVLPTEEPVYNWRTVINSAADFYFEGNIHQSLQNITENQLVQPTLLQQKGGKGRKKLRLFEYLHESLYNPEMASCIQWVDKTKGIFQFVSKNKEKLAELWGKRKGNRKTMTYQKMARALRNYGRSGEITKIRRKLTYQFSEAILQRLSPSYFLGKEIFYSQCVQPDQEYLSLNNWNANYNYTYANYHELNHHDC
How it was run: as §1

ELF4 = ELF4 (Homo sapiens, UniProt Q99607 1-663); conditions: protein: recombinant; tags: N-terminal GST; dsDNA, one strand shown
How it was run: as §1

ELK4 = target: T3, ELK4 (Homo sapiens, UniProt P28324-2 1-405); conditions: protein: recombinant; tags: N-terminal GST; dsDNA, one strand shown
T3 sequence: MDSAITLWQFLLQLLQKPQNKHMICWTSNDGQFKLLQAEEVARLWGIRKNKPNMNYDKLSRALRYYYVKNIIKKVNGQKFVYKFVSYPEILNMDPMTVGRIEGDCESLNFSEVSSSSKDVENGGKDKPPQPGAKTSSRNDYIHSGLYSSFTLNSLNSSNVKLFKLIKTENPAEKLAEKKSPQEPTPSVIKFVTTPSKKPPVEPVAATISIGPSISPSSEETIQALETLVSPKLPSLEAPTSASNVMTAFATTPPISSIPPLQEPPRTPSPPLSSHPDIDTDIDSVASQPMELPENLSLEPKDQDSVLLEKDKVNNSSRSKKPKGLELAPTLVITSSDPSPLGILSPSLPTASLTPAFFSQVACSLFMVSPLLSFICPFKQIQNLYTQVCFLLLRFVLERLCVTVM
How it was run: as §1

ETV2 = target: T4, ETV2 (Homo sapiens, UniProt O00321 1-342); conditions: protein: recombinant; tags: N-terminal GST; dsDNA, one strand shown
T4 sequence: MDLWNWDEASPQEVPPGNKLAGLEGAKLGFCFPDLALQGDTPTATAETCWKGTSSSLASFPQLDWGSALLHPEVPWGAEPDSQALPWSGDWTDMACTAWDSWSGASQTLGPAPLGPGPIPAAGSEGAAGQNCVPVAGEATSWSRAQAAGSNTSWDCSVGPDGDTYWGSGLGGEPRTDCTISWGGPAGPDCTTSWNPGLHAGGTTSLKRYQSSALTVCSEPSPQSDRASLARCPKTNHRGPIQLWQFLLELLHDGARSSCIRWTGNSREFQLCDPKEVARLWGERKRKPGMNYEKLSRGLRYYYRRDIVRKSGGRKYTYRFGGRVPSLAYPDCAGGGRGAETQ
How it was run: as §1

ELF3 = target: T5, ELF3 (Homo sapiens, UniProt P78545 1-371); conditions: protein: recombinant; tags: N-terminal GST; dsDNA, one strand shown
T5 sequence: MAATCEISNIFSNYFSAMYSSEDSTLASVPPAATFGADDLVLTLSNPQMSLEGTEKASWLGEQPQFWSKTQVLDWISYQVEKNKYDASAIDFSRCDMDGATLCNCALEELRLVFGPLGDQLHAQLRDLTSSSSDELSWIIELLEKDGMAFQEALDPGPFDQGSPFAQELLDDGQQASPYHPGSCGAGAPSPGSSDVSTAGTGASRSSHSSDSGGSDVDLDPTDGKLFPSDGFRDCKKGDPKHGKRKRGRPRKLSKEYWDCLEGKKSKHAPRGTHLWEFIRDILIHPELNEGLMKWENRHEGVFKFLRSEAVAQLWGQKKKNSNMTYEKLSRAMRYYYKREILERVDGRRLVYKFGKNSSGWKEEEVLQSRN
How it was run: as §1

CRX = CRX (Homo sapiens, UniProt O43186 1-299); conditions: protein: recombinant; tags: N-terminal GST; dsDNA, one strand shown
How it was run: as §1

ETV1 = ETV1 (Homo sapiens, UniProt P50549 1-477); conditions: protein: recombinant; tags: N-terminal GST; dsDNA, one strand shown
How it was run: as §1

ERF = target: T6, ERF (Homo sapiens, UniProt P50548 1-548); conditions: protein: recombinant; tags: N-terminal GST; dsDNA, one strand shown
T6 sequence: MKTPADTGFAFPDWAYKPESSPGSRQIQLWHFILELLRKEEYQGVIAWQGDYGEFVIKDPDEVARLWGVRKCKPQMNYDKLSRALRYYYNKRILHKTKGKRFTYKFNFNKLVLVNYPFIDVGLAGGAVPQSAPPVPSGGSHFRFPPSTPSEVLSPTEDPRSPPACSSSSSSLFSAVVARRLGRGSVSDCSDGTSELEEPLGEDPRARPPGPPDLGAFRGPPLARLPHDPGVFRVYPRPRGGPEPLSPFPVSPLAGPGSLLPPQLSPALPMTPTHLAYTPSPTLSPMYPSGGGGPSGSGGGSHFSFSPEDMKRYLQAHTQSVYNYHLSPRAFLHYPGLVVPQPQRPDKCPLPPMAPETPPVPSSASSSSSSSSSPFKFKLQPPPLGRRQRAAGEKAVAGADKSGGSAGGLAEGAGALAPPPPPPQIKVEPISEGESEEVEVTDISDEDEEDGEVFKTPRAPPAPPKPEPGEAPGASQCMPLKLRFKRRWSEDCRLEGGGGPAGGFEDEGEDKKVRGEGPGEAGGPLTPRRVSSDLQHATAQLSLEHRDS
How it was run: as §1

ETV3L = target: T7, ETV3L (Homo sapiens, UniProt Q6ZN32 1-361); conditions: protein: recombinant; tags: N-terminal GST; dsDNA, one strand shown
T7 sequence: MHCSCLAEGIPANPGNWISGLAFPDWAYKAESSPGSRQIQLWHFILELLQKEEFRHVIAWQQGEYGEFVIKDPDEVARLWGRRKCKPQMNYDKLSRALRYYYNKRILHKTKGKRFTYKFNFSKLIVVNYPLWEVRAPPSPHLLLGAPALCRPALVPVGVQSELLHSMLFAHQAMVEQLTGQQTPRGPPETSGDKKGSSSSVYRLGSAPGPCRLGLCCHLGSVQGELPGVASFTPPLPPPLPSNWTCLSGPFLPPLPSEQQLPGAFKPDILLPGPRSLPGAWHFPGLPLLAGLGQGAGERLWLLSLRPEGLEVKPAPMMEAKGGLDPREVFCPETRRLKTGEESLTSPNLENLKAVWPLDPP
How it was run: as §1

ETS2 = target: T8, ETS2 (Homo sapiens, UniProt P15036 1-469); conditions: protein: recombinant; tags: N-terminal GST; dsDNA, one strand shown
T8 sequence: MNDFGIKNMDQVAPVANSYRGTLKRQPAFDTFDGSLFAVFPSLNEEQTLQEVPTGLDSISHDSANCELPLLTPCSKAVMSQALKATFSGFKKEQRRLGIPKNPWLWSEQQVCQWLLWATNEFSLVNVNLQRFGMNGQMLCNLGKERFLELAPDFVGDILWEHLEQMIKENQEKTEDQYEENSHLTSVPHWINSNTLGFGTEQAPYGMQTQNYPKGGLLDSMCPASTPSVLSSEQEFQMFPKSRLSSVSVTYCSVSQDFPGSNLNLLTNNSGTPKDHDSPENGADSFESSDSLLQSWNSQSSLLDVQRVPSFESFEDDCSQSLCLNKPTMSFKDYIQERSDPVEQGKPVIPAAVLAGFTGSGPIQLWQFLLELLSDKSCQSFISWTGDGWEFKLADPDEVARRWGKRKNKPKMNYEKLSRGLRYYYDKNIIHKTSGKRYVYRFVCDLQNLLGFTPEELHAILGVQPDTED
How it was run: as §1

SPDEF = target: T9, SPDEF (Homo sapiens, UniProt O95238 1-335); conditions: protein: recombinant; tags: N-terminal GST; dsDNA, one strand shown
T9 sequence: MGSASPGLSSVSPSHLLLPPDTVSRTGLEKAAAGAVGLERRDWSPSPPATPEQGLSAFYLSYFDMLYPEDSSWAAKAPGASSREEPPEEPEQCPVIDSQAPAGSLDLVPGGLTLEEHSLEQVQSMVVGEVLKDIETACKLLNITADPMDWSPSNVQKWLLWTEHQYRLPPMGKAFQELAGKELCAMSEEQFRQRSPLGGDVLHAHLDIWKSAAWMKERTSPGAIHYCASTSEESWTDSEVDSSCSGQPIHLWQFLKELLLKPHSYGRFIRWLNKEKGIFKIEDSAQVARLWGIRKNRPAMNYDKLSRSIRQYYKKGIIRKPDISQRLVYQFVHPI
How it was run: as §1

ETV7 = target: T10, ETV7 (Homo sapiens, UniProt Q9Y603 1-341); conditions: protein: recombinant; tags: N-terminal GST; dsDNA, one strand shown
T10 sequence: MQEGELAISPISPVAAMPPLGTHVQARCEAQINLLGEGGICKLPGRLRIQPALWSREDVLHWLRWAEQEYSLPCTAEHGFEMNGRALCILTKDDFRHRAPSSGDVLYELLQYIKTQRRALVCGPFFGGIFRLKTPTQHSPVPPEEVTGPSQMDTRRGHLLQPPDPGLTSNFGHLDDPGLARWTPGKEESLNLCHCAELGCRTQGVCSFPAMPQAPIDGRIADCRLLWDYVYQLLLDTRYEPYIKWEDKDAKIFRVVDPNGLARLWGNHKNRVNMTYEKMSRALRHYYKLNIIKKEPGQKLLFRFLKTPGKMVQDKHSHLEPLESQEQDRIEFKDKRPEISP
How it was run: as §1

ELF5 = target: T11, ELF5 (Homo sapiens, UniProt Q9UKW6-2 1-255); conditions: protein: recombinant; tags: N-terminal GST; dsDNA, one strand shown
T11 sequence: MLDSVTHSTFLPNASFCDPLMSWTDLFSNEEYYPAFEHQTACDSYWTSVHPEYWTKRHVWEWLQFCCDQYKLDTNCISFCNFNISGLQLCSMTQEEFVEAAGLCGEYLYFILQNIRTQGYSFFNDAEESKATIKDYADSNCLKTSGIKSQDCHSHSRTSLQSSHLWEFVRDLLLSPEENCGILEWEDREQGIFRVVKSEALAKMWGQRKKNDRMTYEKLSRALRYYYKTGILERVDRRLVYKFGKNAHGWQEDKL
How it was run: as §1

ETV3 = target: T12, ETV3 (Homo sapiens, UniProt P41162-2 1-143); conditions: protein: recombinant; tags: N-terminal GST; dsDNA, one strand shown
T12 sequence: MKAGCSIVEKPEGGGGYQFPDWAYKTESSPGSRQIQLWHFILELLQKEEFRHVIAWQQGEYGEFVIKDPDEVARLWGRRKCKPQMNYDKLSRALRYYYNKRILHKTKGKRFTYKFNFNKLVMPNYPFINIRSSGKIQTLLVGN
How it was run: as §1

ETV6 = ETV6 (Homo sapiens, UniProt P41212 1-452); conditions: protein: recombinant; tags: N-terminal GST; dsDNA, one strand shown
How it was run: as §1

HSF1, sequence (Q00613 whole entry): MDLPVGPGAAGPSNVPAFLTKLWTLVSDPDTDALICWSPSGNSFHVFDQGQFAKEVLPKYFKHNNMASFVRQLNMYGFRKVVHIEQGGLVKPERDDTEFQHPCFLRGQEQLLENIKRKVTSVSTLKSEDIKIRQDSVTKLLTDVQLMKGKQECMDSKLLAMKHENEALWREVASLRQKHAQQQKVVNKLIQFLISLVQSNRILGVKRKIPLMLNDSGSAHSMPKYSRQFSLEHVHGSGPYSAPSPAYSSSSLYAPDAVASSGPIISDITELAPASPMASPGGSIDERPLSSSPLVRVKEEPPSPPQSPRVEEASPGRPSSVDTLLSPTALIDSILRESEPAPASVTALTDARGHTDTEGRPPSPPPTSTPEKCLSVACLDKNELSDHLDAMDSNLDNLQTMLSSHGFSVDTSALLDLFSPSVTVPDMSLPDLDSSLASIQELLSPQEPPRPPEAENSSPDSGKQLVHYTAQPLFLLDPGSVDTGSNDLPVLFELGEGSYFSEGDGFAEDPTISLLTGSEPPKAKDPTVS
ETV5, sequence (P41161 whole entry): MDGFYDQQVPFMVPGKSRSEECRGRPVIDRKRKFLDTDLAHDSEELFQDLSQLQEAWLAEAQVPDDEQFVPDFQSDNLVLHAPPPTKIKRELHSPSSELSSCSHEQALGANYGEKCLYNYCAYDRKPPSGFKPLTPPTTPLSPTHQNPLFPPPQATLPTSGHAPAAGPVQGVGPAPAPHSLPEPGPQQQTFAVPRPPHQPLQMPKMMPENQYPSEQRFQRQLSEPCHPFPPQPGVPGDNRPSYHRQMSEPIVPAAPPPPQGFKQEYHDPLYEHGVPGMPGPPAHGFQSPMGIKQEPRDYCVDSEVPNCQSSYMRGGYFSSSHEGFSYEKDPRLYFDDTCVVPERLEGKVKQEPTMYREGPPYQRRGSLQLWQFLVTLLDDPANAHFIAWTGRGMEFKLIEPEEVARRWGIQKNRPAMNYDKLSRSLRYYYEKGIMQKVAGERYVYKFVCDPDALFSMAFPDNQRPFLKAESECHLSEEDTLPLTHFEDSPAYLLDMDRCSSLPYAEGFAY
ETV1, sequence (P50549 whole entry): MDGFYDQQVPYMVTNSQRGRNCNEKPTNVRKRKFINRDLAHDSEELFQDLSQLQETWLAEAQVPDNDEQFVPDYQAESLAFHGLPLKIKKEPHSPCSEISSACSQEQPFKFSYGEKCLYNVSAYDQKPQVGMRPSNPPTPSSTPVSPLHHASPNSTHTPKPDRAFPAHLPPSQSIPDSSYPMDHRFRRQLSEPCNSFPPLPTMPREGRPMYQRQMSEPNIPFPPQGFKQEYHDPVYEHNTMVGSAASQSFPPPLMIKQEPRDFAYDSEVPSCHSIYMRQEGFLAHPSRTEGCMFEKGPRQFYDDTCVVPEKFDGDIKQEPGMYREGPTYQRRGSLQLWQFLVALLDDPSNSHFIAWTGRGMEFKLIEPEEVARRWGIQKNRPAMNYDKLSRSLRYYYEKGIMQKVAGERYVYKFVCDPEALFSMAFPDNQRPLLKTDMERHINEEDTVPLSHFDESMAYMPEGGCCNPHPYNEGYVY
CRX, sequence (O43186 whole entry): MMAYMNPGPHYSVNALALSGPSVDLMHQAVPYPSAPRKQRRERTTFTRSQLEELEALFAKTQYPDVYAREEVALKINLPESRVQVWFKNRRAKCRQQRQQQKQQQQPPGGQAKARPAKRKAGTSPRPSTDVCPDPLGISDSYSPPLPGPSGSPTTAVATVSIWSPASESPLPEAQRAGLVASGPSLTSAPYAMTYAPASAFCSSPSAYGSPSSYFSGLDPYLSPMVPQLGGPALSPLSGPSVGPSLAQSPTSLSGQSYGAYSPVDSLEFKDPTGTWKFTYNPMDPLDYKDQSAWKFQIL
ELF4, sequence (Q99607 whole entry): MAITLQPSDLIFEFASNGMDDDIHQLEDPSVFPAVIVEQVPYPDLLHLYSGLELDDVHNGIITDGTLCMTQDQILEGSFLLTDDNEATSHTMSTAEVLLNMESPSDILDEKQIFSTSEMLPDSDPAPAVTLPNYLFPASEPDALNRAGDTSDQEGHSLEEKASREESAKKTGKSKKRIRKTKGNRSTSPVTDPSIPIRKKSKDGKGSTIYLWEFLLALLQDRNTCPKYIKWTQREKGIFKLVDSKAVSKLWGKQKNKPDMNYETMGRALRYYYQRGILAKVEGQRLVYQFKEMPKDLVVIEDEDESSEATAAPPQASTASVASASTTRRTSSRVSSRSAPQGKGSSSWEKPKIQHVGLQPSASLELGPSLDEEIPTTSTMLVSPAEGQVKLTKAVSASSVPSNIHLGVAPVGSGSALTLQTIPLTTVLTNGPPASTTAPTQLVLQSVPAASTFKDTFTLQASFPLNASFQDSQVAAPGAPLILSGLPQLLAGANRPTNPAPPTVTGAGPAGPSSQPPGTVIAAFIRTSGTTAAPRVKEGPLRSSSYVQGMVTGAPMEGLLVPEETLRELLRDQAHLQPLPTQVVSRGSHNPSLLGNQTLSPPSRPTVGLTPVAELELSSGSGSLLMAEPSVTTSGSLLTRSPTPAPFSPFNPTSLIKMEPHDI
ETV6, sequence (P41212 whole entry): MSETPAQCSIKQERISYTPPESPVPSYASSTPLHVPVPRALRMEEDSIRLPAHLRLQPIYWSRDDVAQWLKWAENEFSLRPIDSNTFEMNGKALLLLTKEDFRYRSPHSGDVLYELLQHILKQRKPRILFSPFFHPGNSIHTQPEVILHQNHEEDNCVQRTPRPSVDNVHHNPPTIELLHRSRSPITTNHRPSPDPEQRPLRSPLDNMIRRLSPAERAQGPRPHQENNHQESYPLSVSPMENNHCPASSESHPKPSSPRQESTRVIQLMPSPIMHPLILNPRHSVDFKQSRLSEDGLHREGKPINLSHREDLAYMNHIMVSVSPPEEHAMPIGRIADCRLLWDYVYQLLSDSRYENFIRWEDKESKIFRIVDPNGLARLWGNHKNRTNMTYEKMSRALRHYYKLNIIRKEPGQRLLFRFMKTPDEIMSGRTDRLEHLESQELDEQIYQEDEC

Sequence: TCCGGA
- binding signal (FEV): 3.95 fold enrichment (6-mer frequency, TF over GST control)
- binding signal (ETV5): 2.83 fold enrichment (6-mer frequency, TF over GST control)
- binding signal (HSF1): 1.58 fold enrichment (6-mer frequency, TF over GST control)
- binding signal (SPIC): 2.3 fold enrichment (6-mer frequency, TF over GST control)
- binding signal (ELF4): 2.27 fold enrichment (6-mer frequency, TF over GST control)
- binding signal (ELK4): 1.94 fold enrichment (6-mer frequency, TF over GST control)
- binding signal (ETV2): 2.27 fold enrichment (6-mer frequency, TF over GST control)
- binding signal (ELF3): 2.23 fold enrichment (6-mer frequency, TF over GST control)
- binding signal (CRX): 1.14 fold enrichment (6-mer frequency, TF over GST control)
- binding signal (ETV1): 2.75 fold enrichment (6-mer frequency, TF over GST control)
- binding signal (ERF): 2.04 fold enrichment (6-mer frequency, TF over GST control)
- binding signal (ETV3L): 2.42 fold enrichment (6-mer frequency, TF over GST control)
- binding signal (ETS2): 2.66 fold enrichment (6-mer frequency, TF over GST control)
- binding signal (SPDEF): 3.16 fold enrichment (6-mer frequency, TF over GST control)
- binding signal (ETV7): 2.24 fold enrichment (6-mer frequency, TF over GST control)
- binding signal (ELF5): 3.19 fold enrichment (6-mer frequency, TF over GST control)
- binding signal (ETV3): 2.84 fold enrichment (6-mer frequency, TF over GST control)
- binding signal (ETV6): 2.7 fold enrichment (6-mer frequency, TF over GST control)

From publication PMC7862700, “An all-to-all approach to the identification of sequence-specific readers for epigenetic DNA modifications on cytosine”
